Assay results published in the supplement of paper PMC6555819.

Assays:
Experiment in all cases: PBM binding z-score (relative to random genomic background probes); higher = stronger binding; sequences stand for … in GC…GCGATTGACAGCGTAGAATGAAGG
[1] = test system: RARb homodimer (NR concentration 270 nM)
In short: (§1)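 Random background probes are the reference for binding z-scores. These scores derive from regression-normalized fluorescence on custom Agilent 4×180K protein-binding microarrays incubated 1 h with ligand-free nuclear receptor dimers. Binding was detected with antibodies against each partner (one per run).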

[2] = test system: RARg:RXRa (NR concentration 270 nM, RXRa partner concentration 90 nM)
In short: as §1

[3] = test system: RARg homodimer (NR concentration 270 nM)
In short: as §1

[4] = test system: RXRa DBDmut IVT, anti-RXR (DBD mutation: RXRa K156A/R161A, NR concentration 90 nM)
In short: as §1

[5] = test system: RXRa homodimer (NR concentration 180 nM)
In short: as §1

[6] = test system: THRa:RXRa (NR concentration 90 nM, RXRa partner concentration 90 nM)
In short: as §1

[7] = test system: THRa homodimer (NR concentration 90 nM)
In short: as §1

[8] = test system: VDR homodimer (NR concentration 270 nM)
In short: as §1

Sequence	PBM binding z-score [1]	PBM binding z-score [2]	PBM binding z-score [3]	PBM binding z-score [4]	PBM binding z-score [5]	PBM binding z-score [6]	PBM binding z-score [7]	PBM binding z-score [8]
ACTATTAGTTGACTTAGGACAACCGATACGACGC	0.766	0.732	1.04	0.853	0.557	2.12	1.88	0.342
GCTAGTTGGTCAGTAAAAGGTCACACCCCGGTCG	5.28	5.17	4.3	0.0893	4.86	3.57	2.15	1.43
TAGCCTAGATCATTCAGGGGCCAGTATAGAAAGC	0.182	0.658	0.249	-0.277	0.341	0.0485	-0.624	-0.00416
AGAATGAGGTTATATGTAGATCAGGGAAGAAAGT	1.34	1.69	1.09	1.74	2.1	2.44	1.22	1.24
ACTAGCAGGCCAAGGCTCACTCAAGATTAGTCCG	-0.234	-0.222	0.0156	-0.206	-0.0748	-0.43	-0.144	-0.802
CATATTAGTTGACCATAAGGGCAACCGAAGCTCG	2.07	1.61	1.37	0.612	0.942	1.95	1.35	1.14
GCTTACGGGTCAAAGATTATAGCATGAATAGAAT	2.21	4.65	4.34	2.38	5.43	2.21	-0.519	0.811
